# Calls of active or inactive are those of the source.
# What was measured:
# [1] = E. coli DRC41 culture turbidity changes, primary screen, E. coli filamentation inducer project, strain DRC41, OD650, 48 h (AID 1152);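 further: E. coli MC1000 strain DRC41 lacking acrAB efflux pump and sulA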; details: E. coli DRC41 (acrAB sulA), higher = more signal, called active from +8 up or from −8 down
# [2] = small-molecule binders of probe aLefty1, primary screen, biochemical, small-molecule microarray, 635/667 nm fluorescence (AID 1153); details: higher = more signal;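 further: score merges spot fluorescence with signal-to-noise ratio from the scanned slide images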
# [3] = PSAC antagonists in infected red cells, primary screen, cell-based, P. falciparum Indochina, OD700, 1 h (AID 1154); details: P. falciparum Indochina infected RBC osmotic lysis, higher = more signal, called active from +8 up or from −8 down
# [4] = PSAC antagonists in infected red cells, primary screen, cell-based, P. falciparum Indochina, OD700, 2 h (AID 1155);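 further: lysis reports solute entry through the parasite surface anion channel PSAC; channel blockers reduce lysis of infected cells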; details: P. falciparum Indochina infected erythrocytes, osmotic lysis OD700; higher = more signal, called active from +8 up or from −8 down
# [5] = osmotic lysis modulators in infected erythrocytes, primary screen, PSAC antagonist project, cell-based, P. falciparum Indochina, OD700, 3 h (AID 1156); details: higher = more signal, called active from +8 up or from −8 down
# [6] = PSAC antagonists in infected red cells, primary screen, cell-based, P. falciparum Indochina, OD700, 18 h (AID 1157); details: P. falciparum Indochina infected erythrocytes, osmotic lysis OD700, 18 h; higher = more signal, called active from +8 up or from −8 down
# [7] = modulators of S6 phosphorylation in cells, primary screen, cell-based, A549, cytoblot, luminescence, serum-stimulated (AID 1158); details: A549 phospho-S6 cytoblot, 5 h, higher = more signal;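 further: serum-stimulated A549 lung adenocarcinoma cells; signal is phosphorylated S6 detected by cytoblot immunostaining with HRP secondary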
# [8] = target: NADPH oxidase 2 (Homo sapiens) (UniProt P04839); experiment: NOX2-dependent H2O2 signal modulators, primary screen, NOX inhibitor project, cell-based, HEK293-NOX2, PMA-stimulated, Amplex Red fluorescence (AID 1159); details: 45 min, higher = more signal, called active from +8 up or from −8 down; further: test concentration not given here
# NADPH oxidase 2 (Homo sapiens), sequence (P04839 whole entry, looked up): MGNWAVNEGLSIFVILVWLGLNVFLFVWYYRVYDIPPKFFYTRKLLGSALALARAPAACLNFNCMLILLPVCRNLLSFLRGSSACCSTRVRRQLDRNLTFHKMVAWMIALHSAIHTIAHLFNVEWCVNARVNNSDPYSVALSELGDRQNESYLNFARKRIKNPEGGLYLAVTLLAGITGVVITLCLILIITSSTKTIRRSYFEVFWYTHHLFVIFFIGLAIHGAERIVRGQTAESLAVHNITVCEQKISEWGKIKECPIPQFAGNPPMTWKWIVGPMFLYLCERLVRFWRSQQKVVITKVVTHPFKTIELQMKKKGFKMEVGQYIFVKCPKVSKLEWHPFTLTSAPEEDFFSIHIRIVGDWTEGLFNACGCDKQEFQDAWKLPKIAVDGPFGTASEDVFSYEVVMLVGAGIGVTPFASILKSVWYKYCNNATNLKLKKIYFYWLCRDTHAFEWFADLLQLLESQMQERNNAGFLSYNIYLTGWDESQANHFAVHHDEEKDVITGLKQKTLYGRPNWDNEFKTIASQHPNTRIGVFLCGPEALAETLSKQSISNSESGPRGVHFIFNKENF
# [9] = target: NADPH oxidase 4 (Homo sapiens) (UniProt Q9NPH5); experiment: NOX4-dependent H2O2 signal modulators, primary screen, NOX inhibitor project, cell-based, HEK293-NOX4, tetracycline-induced, Amplex Red fluorescence (AID 1160); details: 45 min, higher = more signal, called active from +8 up or from −8 down
# NADPH oxidase 4 (Homo sapiens), sequence (Q9NPH5 whole entry, looked up): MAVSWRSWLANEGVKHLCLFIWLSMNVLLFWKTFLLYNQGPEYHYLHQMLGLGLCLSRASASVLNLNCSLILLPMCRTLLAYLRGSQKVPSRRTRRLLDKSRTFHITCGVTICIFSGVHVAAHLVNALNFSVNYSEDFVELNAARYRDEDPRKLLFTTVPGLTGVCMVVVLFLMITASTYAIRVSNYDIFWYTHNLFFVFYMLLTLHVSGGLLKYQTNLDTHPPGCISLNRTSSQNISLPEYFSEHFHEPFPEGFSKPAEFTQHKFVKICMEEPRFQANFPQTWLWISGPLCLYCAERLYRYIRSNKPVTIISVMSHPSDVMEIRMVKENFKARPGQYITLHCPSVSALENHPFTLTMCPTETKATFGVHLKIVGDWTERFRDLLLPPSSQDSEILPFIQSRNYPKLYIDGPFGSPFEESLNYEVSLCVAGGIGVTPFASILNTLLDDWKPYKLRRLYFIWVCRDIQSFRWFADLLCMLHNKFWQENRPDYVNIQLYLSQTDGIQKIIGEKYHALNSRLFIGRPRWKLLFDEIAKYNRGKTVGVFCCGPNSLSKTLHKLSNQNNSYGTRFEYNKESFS
# [10] = target: NADPH oxidase 5 (Homo sapiens) (UniProt Q96PH1); experiment: NOX5-dependent H2O2 signal modulators, primary screen, NOX inhibitor project, cell-based, HEK293-NOX5, Amplex Red fluorescence (AID 1161); details: HEK293-NOX5, ionomycin, 45 min, higher = more signal
# NADPH oxidase 5 (Homo sapiens), sequence (Q96PH1 whole entry, looked up): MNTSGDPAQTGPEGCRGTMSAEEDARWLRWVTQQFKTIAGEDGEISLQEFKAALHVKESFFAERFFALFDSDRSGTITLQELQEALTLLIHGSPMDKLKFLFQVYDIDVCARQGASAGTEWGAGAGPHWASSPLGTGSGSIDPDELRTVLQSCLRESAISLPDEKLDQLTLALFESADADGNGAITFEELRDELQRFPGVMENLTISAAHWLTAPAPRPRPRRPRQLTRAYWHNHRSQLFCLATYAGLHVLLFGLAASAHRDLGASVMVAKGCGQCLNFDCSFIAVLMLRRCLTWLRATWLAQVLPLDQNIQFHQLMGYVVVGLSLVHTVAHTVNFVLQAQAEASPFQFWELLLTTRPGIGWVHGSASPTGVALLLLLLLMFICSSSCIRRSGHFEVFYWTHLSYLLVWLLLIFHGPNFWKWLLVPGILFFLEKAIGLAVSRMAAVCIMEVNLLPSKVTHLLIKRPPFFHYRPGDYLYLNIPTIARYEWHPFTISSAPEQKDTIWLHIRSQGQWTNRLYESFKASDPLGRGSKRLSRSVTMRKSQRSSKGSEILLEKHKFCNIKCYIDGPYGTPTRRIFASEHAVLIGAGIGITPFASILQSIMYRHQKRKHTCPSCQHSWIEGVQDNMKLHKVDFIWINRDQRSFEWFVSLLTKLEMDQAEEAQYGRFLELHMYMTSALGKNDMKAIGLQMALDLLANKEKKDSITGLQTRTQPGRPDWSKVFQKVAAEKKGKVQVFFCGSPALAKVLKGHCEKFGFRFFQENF
SMILES,z-score [1],composite z-score [2],z-score [3],z-score [4],z-score [5],z-score [6],z-score [7],z-score [8],z-score [9],z-score [10]
Cn1c2c(c3ccccc31)C(=O)C1NC2C=CC1(C)C(=O)OCc1ccccc1 (stereo not given),-1.14 (inactive),0.125,0.395 (inactive),0.896 (inactive),0.808 (inactive),0.484 (inactive),-0.495,-0.343 (inactive),-1.52 (inactive),1.31
COCCOC(=O)N1C(=O)[C@@]2(c3cc(C#CC4=CCCCC4)ccc31)[C@H](c1ccc(OCCO)cc1)N1[C@H](c3ccccc3)[C@H](c3ccccc3)OC(=O)[C@H]1[C@@H]2C(=O)Nc1nc2ccccc2s1,2.88 (inactive),0.114,2.35 (inactive),0.922 (inactive),-0.419 (inactive),1.83 (inactive),1.24,0.821 (inactive),0.824 (inactive),1.35
NC(=O)NCC#Cc1ccc2c(c1)[C@]1(C(=O)N2)[C@H](c2ccc(O)cc2)N2[C@H](c3ccccc3)[C@H](c3ccccc3)OC(=O)[C@H]2[C@@H]1C(=O)N1CCN(c2ncccn2)CC1,0.642 (inactive),0.266,1.36 (inactive),0.747 (inactive),0.458 (inactive),0.565 (inactive),-0.0168,1.06 (inactive),0.478 (inactive),1.68
COC(=O)c1c(CC[C@@H](CO)NC(=O)Nc2ncn[nH]2)oc(C(=O)Cc2ccccc2)c1C(=O)OC,-0.862 (inactive),0.0751,0.658 (inactive),0.22 (inactive),-0.641 (inactive),0.0651 (inactive),0.0642,-1.16 (inactive),-0.331 (inactive),-0.53
C=C(/C(=C/C[C@@H](OC(=O)c1ccncc1)c1ccc(CO)o1)c1cc(C(=O)OC)ccc1OC)C(C)C,0.694 (inactive),0.107,6.4 (inactive),1.47 (inactive),2.63 (inactive),0.529 (inactive),0.57,-0.0543 (inactive),-0.699 (inactive),-0.86
O=C1O[C@@H](c2ccccc2)[C@@H](c2ccccc2)N2[C@@H](c3ccc(O)cc3)[C@]3(C(=O)Nc4ccccc43)[C@@H](C(=O)NC[C@H](O)c3ccccc3)[C@H]12,2.14 (inactive),-0.151,1.36 (inactive),-1.01 (inactive),-1.22 (inactive),-1.89 (inactive),1.09,0.0877 (inactive),-0.423 (inactive),1.42
Cc1ccc(S[C@]2(C(=O)NCCCN(C)C)CC(=O)N(C(C)C)[C@@H]2c2ccc(CO)cc2I)cc1,0.997 (inactive),0.264,6.19 (inactive),-0.185 (inactive),1.38 (inactive),0.277 (inactive),-0.265,0.347 (inactive),-0.675 (inactive),2.17
CCCNC(=O)[C@@]1(C)c2ccccc2C(=O)N(Cc2ccc(OC(F)(F)F)cc2)[C@H]1c1ccc(CO)cc1,0.707 (inactive),0.15,7.17 (inactive),0.699 (inactive),2.41 (inactive),0.208 (inactive),0.0696,-1.07 (inactive),0.332 (inactive),0.423
CC(C)NC(=O)[C@@]1(c2ccc([N+](=O)[O-])cc2)CC(=O)N(C(C)C)[C@@H]1c1ccc(CO)cc1,1.58 (inactive),-0.82,1.93 (inactive),-0.672 (inactive),-0.641 (inactive),-0.945 (inactive),1.31,-0.379 (inactive),0.354 (inactive),0.0654
C=C(COC)C(=O)CC[C@H](OC(=O)c1cccnc1)c1ccccc1OCCO,0.0928 (inactive),0.473,8.77 (active),0.805 (inactive),0.0448 (inactive),0.307 (inactive),-0.283,-2.86 (inactive),0.0432 (inactive),-1.26
O=C1O[C@@H](c2ccccc2)[C@@H](c2ccccc2)N2[C@@H](c3ccc(O)cc3)[C@]3(C(=O)Nc4ccc(C#CCCO)cc43)[C@@H](C(=O)N3CCCCCCC3)[C@H]12,-0.681 (inactive),2.4,1.27 (inactive),0.654 (inactive),-0.69 (inactive),0.541 (inactive),-0.364,1.15 (inactive),0.277 (inactive),1.47
COC(=O)[C@@]1(Cc2ccc(OC)cc2)[C@H]2c3cc(C(=O)N4CCCC4)n(CCc4ccccn4)c3C[C@H]2CN1C(=O)c1ccccc1,-1.76 (inactive),0.496,1.15 (inactive),0.453 (inactive),0.924 (inactive),0.518 (inactive),0.958,0.48 (inactive),-2.11 (inactive),-3.82
C=C(/C(=C/C[C@@H](OC(C)=O)c1ccc(CO)o1)c1cnc2ccccc2c1)C(C)C,0.727 (inactive),-0.147,4.83 (inactive),1.28 (inactive),1.74 (inactive),0.332 (inactive),1.04,0.334 (inactive),-1.99 (inactive),-0.957
NC(=O)[C@@]1(CCS(=O)(=O)c2ccccc2)N=C(c2ccc(OCCCO)cc2)O[C@H]1c1ccccc1,1.24 (inactive),0.254,19.7 (active),2.48 (inactive),1.4 (inactive),-0.898 (inactive),2.09,-3.88 (inactive),-1.85 (inactive),-1.61
COc1ccc([Si](C)(C)[C@H]2[C@H](CC(=O)N3Cc4ccccc4C[C@H]3CO)O[C@@]3(C(=O)N(Cc4cccc(I)c4)c4ccccc43)[C@@H]2C)cc1,0.232 (inactive),0.0233,6.74 (inactive),1.38 (inactive),2.14 (inactive),1.19 (inactive),0.452,-1.36 (inactive),-0.348 (inactive),-2.55
C=C(CCCC)/C(=C/C[C@@H](OC(=O)c1ccncc1)c1ccc(CO)o1)c1cc(C(=O)OC)ccc1OC,0.722 (inactive),0.0263,8.99 (active),1.07 (inactive),2.84 (inactive),0.454 (inactive),0.739,-0.268 (inactive),-1.08 (inactive),-1.52
CN1C(=O)C2C=CC(C(O)c3ccc(Br)cc3)N(Nc3ccccc3)C2C1=O (stereo not given),-0.506 (inactive),0.106,0.884 (inactive),0.708 (inactive),0.302 (inactive),0.826 (inactive),-0.595,-0.592 (inactive),-4.5 (inactive),-2.23
Cc1cccc(/C=C/C=O)c1,0.595 (inactive),-0.0479,0.118 (inactive),-0.557 (inactive),0.565 (inactive),-0.212 (inactive),-0.57,-0.0862 (inactive),0.0658 (inactive),1.56
COCCOC(=O)N1C(=O)[C@@]2(c3cc(C#CCCO)ccc31)[C@H](c1ccc(O)cc1)N1[C@H](c3ccccc3)[C@H](c3ccccc3)OC(=O)[C@H]1[C@@H]2C(=O)N1CCCCCCC1,-0.275 (inactive),1.6,0.139 (inactive),-0.178 (inactive),-0.599 (inactive),0.0501 (inactive),-0.451,1.17 (inactive),0.131 (inactive),1.38
COc1ccc(C#Cc2ccc3c(c2)[C@]2(C(=O)N3)[C@H](C(=O)N3CCN(c4ncccn4)CC3)[C@H]3C(=O)O[C@H](c4ccccc4)[C@H](c4ccccc4)N3[C@@H]2c2ccc(O)cc2)cc1,-0.475 (inactive),0.583,1.5 (inactive),1.59 (inactive),0.474 (inactive),0.686 (inactive),-0.2,1.25 (inactive),-0.171 (inactive),-0.146
O=C1O[C@@H](c2ccccc2)[C@@H](c2ccccc2)N2[C@@H](c3ccc(O)cc3)[C@]3(C(=O)Nc4ccc(C#CCCO)cc43)[C@@H](C(=O)O)[C@H]12,0.742 (inactive),1.99,2.28 (inactive),0.62 (inactive),1.22 (inactive),0.614 (inactive),-0.29,0.645 (inactive),-1.2 (inactive),1.21
CN1C(=O)C2C=CC(C(O)C=Cc3ccc([N+](=O)[O-])cc3)N(N3CCCCC3)C2C1=O (stereo not given),-1.54 (inactive),1.11,2.72 (inactive),0.962 (inactive),0.714 (inactive),1.02 (inactive),-0.9,-0.542 (inactive),-0.397 (inactive),-1.25
C=C(COC)/C(=C/C[C@H](OC(C)=O)c1ccccc1OCCO)c1cnc2ccccc2c1,-0.0836 (inactive),-0.0779,16.9 (active),2.74 (inactive),0.661 (inactive),0.799 (inactive),-0.177,-1.79 (inactive),-0.0686 (inactive),-0.854
[N-]=[N+]=NCc1ccccc1C[C@]1(C(=O)NCC(O)CO)COC(c2ccc(OCCCO)cc2)=N1 (stereo not given in full),0.896 (inactive),0.746,24.8 (active),10.2 (active),3.96 (inactive),0.91 (inactive),-0.0894,-2.99 (inactive),-0.28 (inactive),-2.11
C=C(C(=O)CC[C@@H](OC(C)=O)c1ccc(OCCO)cc1)C(C)C,0.0045 (inactive),-0.142,3.04 (inactive),0.584 (inactive),0.652 (inactive),0.332 (inactive),-0.579,-1.37 (inactive),-1.21 (inactive),-1.77

# Source: PubChem BioAssay
